Measured values published in PubChem BioAssay AID1159580 (chemical genetic matrix, 2015).
Out of some 5,500 compounds screened, about 2,000 (36%) were called active. Another 18% or so got no clear call; they are omitted. The list shows a part of the results. A number with no mark means an inactive call. Rule as the data show it: active = normalized growth mostly below about 0.91 (no sharp cut-off); inconclusive = no clear call, values can overlap the other calls; inactive = mostly above about 0.92.

Assay: chemical genetic growth profiling, strain panel (AID 1159580);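 also: tested at 20 µM; growth read once vehicle control cultures reached saturation at 30 °C; 1 = growth at the plate median or of vehicle wells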
Conditions: growth OD

Work on `C#C[C@]1(OC(C)=O)CCC2C3CCC4=CC(=O)CC[C@@H]4C3CC[C@@]21C` (stereo partly drawn) yielded a normalized growth (S. cerevisiae deletion strains, locus YKL009W, strain mrt4, stronger effect = lower value) of 0.968, a normalized growth (S. cerevisiae deletion strains, locus YKL068W, stronger effect = lower value) of 0.973 and a normalized growth (S. cerevisiae deletion strains, locus YKL085W, strain MDH1 (second series), stronger effect = lower value) of 0.967. For the same compound, the normalized growth (S. cerevisiae deletion strains, locus YKL085W, strain MDH1, stronger effect = lower value) was 0.967, the normalized growth (S. cerevisiae deletion strains, locus YKL160W, strain elf1, stronger effect = lower value) was 0.964 and the normalized growth (S. cerevisiae deletion strains, locus YKL190W, strain CNB1, stronger effect = lower value) was 0.977. The normalized growth (S. cerevisiae deletion strains, locus YKR001C, strain vps1, stronger effect = lower value) was 0.945, the normalized growth (S. cerevisiae deletion strains, locus YKR026C, strain gcn3, stronger effect = lower value) was 0.984 and the normalized growth (S. cerevisiae deletion strains, locus YKR091W, strain srl3, stronger effect = lower value) was 0.992. It also gave a normalized growth (S. cerevisiae deletion strains, locus YLL001W, strain dnm1, stronger effect = lower value) of 0.988, a normalized growth (S. cerevisiae deletion strains, locus YLL026W, stronger effect = lower value) of 0.99 and a normalized growth (S. cerevisiae deletion strains, locus YLL041C, strain sdh2, stronger effect = lower value) of 0.976. It also gave a normalized growth (S. cerevisiae deletion strains, locus YLR027C, strain aat2, stronger effect = lower value) of 0.988, a normalized growth (S. cerevisiae deletion strains, locus YLR039C, strain RIC1, stronger effect = lower value) of 0.892 and a normalized growth (S. cerevisiae deletion strains, locus YLR058C, strain SHM2, stronger effect = lower value) of 0.965. For the same compound, the normalized growth (S. cerevisiae deletion strains, locus YLR102C, strain apc9, stronger effect = lower value) was 0.975, the normalized growth (S. cerevisiae deletion strains, locus YLR113W, strain HOG1, stronger effect = lower value) was 0.93 and the normalized growth (S. cerevisiae deletion strains, locus YLR221C, strain rsa3, stronger effect = lower value) was 1.02. For the same compound, the normalized growth (S. cerevisiae deletion strains, locus YLR258W, strain gsy2, stronger effect = lower value) was 0.965, the normalized growth (S. cerevisiae deletion strains, locus YLR262C, strain YPT6 (second series), stronger effect = lower value) was 0.991 and the normalized growth (S. cerevisiae deletion strains, locus YLR262C, strain YPT6, stronger effect = lower value) was 0.842. The normalized growth (S. cerevisiae deletion strains, locus YLR268W, strain sec22, stronger effect = lower value) was 0.926, the normalized growth (S. cerevisiae deletion strains, locus YLR320W, strain mms22, stronger effect = lower value) was 0.969 and the normalized growth (S. cerevisiae deletion strains, locus YLR330W, strain CHS5, stronger effect = lower value) was 0.978. The normalized growth (S. cerevisiae deletion strains, locus YLR342W, strain FKS1 (second series), stronger effect = lower value) was 0.956, the normalized growth (S. cerevisiae deletion strains, locus YLR342W, strain FKS1, stronger effect = lower value) was 0.961 and the normalized growth (S. cerevisiae deletion strains, locus YLR357W, strain rsc2, stronger effect = lower value) was 0.975. It also gave a normalized growth (S. cerevisiae deletion strains, locus YLR370C, strain arc18, stronger effect = lower value) of 0.986, a normalized growth (S. cerevisiae deletion strains, locus YLR371W, strain rom2, stronger effect = lower value) of 0.983 and a normalized growth (S. cerevisiae deletion strains, locus YLR384C, strain iki3, stronger effect = lower value) of 0.991. The normalized growth (S. cerevisiae deletion strains, locus YLR418C, strain cdc73, stronger effect = lower value) was 0.803 (active), the normalized growth (S. cerevisiae deletion strains, locus YML016C, strain PPZ1, stronger effect = lower value) was 0.963 and the normalized growth (S. cerevisiae deletion strains, locus YML032C, strain rad52, stronger effect = lower value) was 0.957. It also gave a normalized growth (S. cerevisiae deletion strains, locus YML120C, strain ndi1, stronger effect = lower value) of 1.02, a normalized growth (S. cerevisiae deletion strains, locus YML124C, strain tub3, stronger effect = lower value) of 0.962 and a normalized growth (S. cerevisiae deletion strains, locus YMR058W, strain fet3, stronger effect = lower value) of 1. The normalized growth (S. cerevisiae deletion strains, locus YMR078C, strain ctf18, stronger effect = lower value) was 0.958, the normalized growth (S. cerevisiae deletion strains, locus YMR125W, strain sto1, stronger effect = lower value) was 0.978 and the normalized growth (S. cerevisiae deletion strains, locus YMR129W, stronger effect = lower value) was 0.973. It also gave a normalized growth (S. cerevisiae deletion strains, locus YMR205C, strain PFK2, stronger effect = lower value) of 0.984, a normalized growth (S. cerevisiae deletion strains, locus YMR223W, strain ubp8, stronger effect = lower value) of 0.962 and a normalized growth (S. cerevisiae deletion strains, locus YMR231W, strain pep5, stronger effect = lower value) of 1. The normalized growth (S. cerevisiae deletion strains, locus YMR307W, strain GAS1, stronger effect = lower value) was 1.08, the normalized growth (S. cerevisiae deletion strains, locus YNL067W, strain RPL9B, stronger effect = lower value) was 0.984 and the normalized growth (S. cerevisiae deletion strains, locus YNL071W, strain lat1, stronger effect = lower value) was 0.986. The normalized growth (S. cerevisiae deletion strains, locus YNL128W, strain TEP1, stronger effect = lower value) was 0.977, the normalized growth (S. cerevisiae deletion strains, locus YNL153C, strain GIM3, stronger effect = lower value) was 0.974 and the normalized growth (S. cerevisiae deletion strains, locus YNL183C, strain NPR1, stronger effect = lower value) was 0.927. The normalized growth (S. cerevisiae deletion strains, locus YNL209W, strain ssb2, stronger effect = lower value) was 0.983, the normalized growth (S. cerevisiae deletion strains, locus YNL233W, strain BNI4, stronger effect = lower value) was 0.977 and the normalized growth (S. cerevisiae deletion strains, locus YNL248C, strain rpa49, stronger effect = lower value) was 0.963. It also gave a normalized growth (S. cerevisiae deletion strains, locus YNL250W, strain rad50, stronger effect = lower value) of 0.971, a normalized growth (S. cerevisiae deletion strains, locus YNL271C, strain bni1, stronger effect = lower value) of 0.961 and a normalized growth (S. cerevisiae deletion strains, locus YNL298W, strain CLA4, stronger effect = lower value) of 0.964. For the same compound, the normalized growth (S. cerevisiae deletion strains, locus YNL307C, strain MCK1, stronger effect = lower value) was 0.889 (active), the normalized growth (S. cerevisiae deletion strains, locus YNL322C, strain KRE1 (second series), stronger effect = lower value) was 0.949 and the normalized growth (S. cerevisiae deletion strains, locus YNR049C, strain mso1, stronger effect = lower value) was 0.994. The normalized growth (S. cerevisiae deletion strains, locus YNR052C, strain pop2, stronger effect = lower value) was 0.932, the normalized growth (S. cerevisiae deletion strains, locus YOL006C, strain TOP1, stronger effect = lower value) was 0.867 and the normalized growth (S. cerevisiae deletion strains, locus YOL012C, strain htz1) was 1. The normalized growth (S. cerevisiae deletion strains, locus YOL147C, strain pex11, stronger effect = lower value) was 0.967, the normalized growth (S. cerevisiae deletion strains, locus YOR001W, strain rrp6, stronger effect = lower value) was 1.02 and the normalized growth (S. cerevisiae deletion strains, locus YOR061W, strain CKA2, stronger effect = lower value) was 0.942. The normalized growth (S. cerevisiae deletion strains, locus YOR069W, strain VPS5, stronger effect = lower value) was 0.974, the normalized growth (S. cerevisiae deletion strains, locus YOR070C, strain gyp1, stronger effect = lower value) was 0.994 and the normalized growth (S. cerevisiae deletion strains, locus YOR080W, strain dia2, stronger effect = lower value) was 0.978. It also gave a normalized growth (S. cerevisiae deletion strains, locus YOR083W, strain WHI5, stronger effect = lower value) of 0.937, a normalized growth (S. cerevisiae deletion strains, locus YOR106W, strain vam3, stronger effect = lower value) of 0.982 and a normalized growth (S. cerevisiae deletion strains, locus YOR136W, strain idh2, stronger effect = lower value) of 0.992. For the same compound, the normalized growth (S. cerevisiae deletion strains, locus YOR144C, strain elg1, stronger effect = lower value) was 0.97, the normalized growth (S. cerevisiae deletion strains, locus YOR184W, strain ser1, stronger effect = lower value) was 0.829 (active) and the normalized growth (S. cerevisiae deletion strains, locus YOR231W, strain MKK1, stronger effect = lower value) was 0.956. For the same compound, the normalized growth (S. cerevisiae deletion strains, locus YOR265W, strain rbl2, stronger effect = lower value) was 0.998, the normalized growth (S. cerevisiae deletion strains, locus YOR270C, strain vph1, stronger effect = lower value) was 0.996 and the normalized growth (S. cerevisiae deletion strains, locus YOR290C, strain snf2, stronger effect = lower value) was 0.961. For the same compound, the normalized growth (S. cerevisiae deletion strains, locus YOR316C, strain cot1, stronger effect = lower value) was 0.969, the normalized growth (S. cerevisiae deletion strains, locus YPL051W, strain arl3, stronger effect = lower value) was 0.98 and the normalized growth (S. cerevisiae deletion strains, locus YPL078C, strain atp4, stronger effect = lower value) was 0.968. For the same compound, the normalized growth (S. cerevisiae deletion strains, locus YPL106C, strain sse1, stronger effect = lower value) was 0.939, the normalized growth (S. cerevisiae deletion strains, locus YPL240C, strain hsp82, stronger effect = lower value) was 0.989 and the normalized growth (S. cerevisiae deletion strains, locus YPL241C, strain CIN2, stronger effect = lower value) was 0.975. The normalized growth (S. cerevisiae deletion strains, locus YPL256C, strain CLN2, stronger effect = lower value) was 0.88, the normalized growth (S. cerevisiae deletion strains, locus YPR119W, strain clb2, stronger effect = lower value) was 0.972 and the normalized growth (S. cerevisiae deletion strains, locus YPR141C, strain kar3, stronger effect = lower value) was 0.946. For the same compound, the normalized growth (S. cerevisiae deletion strains, locus YPR163C, strain tif3, stronger effect = lower value) was 0.966, the normalized growth (S. cerevisiae deletion strains, locus YPR167C, strain met16, stronger effect = lower value) was 0.958 and the normalized growth (S. cerevisiae deletion strains, strain wtn01, stronger effect = lower value) was 0.936. For the same compound, the normalized growth (S. cerevisiae strains, strain wild type, stronger effect = lower value) was 0.953.
